Screening results deposited in PubChem by several laboratories.
CYP2C19 activ: increases human CYP2C19 enzyme activity. recombinant CYP2C19, luciferin-H EGE luminescence; active compounds read high; 0 = fully inhibited enzyme, 1 = untreated enzyme. activation factor at 5 µM. P33261. 96,000 tested, under 10 active;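 active means activation factor of at least 2 at 5 µM in the primary screen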;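 further: 0 = wells with 2.5 mM tranylcypromine and 1 = vehicle-only wells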
Target sequence (P33261 whole entry, looked up): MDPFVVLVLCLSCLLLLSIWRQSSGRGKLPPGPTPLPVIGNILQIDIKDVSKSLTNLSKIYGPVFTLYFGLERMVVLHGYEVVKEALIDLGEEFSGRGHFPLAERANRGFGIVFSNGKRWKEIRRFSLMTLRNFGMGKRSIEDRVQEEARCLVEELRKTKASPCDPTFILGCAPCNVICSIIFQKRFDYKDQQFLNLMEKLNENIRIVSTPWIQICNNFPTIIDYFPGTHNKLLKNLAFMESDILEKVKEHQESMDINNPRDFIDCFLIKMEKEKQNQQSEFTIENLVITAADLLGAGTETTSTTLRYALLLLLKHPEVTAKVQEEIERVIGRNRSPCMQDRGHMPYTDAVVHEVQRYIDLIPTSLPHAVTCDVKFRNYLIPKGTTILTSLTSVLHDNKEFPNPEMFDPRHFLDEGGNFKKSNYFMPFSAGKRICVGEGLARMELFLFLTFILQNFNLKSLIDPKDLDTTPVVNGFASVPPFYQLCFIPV
CYP2C9 act: CYP2C9 (human) activation; hit rate 1.4% among 96,000; activation factor at 5 µM; recombinant CYP2C9, luciferin-H conversion, luminescence; active compounds read high; factor 1 = untreated enzyme, 0 = blocked; AID 1024;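 active means activation factor of 2 or more for CYP2C9 at a 5 µM dose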;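 further: 0 = sulfaphenazole-blocked wells and 1 = vehicle-only wells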
PostGolgi yeast: growth inhibition of a yeast mutant, post-Golgi transport screen; hit rate 0.9% among 98,000; post-Golgi transport phenotypic cell assay; inhibition, % at 10 µM;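 further: yeast cells grown in 1536-well plates; yeast grown about 18 h at 30C before absorbance read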
CYP2C9 inhib: blocks human cytochrome P450 2C9. P11712. CYP2C9 Supersomes, luciferin-H conversion, luminescence. inhibition, % at 5 µM. hit rate 20% among 96,000;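 active means blocking of liver enzyme CYP2C9 beyond about 50% at 5 µM, limit read from the data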
CYP2C19 inh: inhibitors of human CYP2C19; P33261; CYP2C19 Supersomes, luciferin-H EGE luminescence, 30 min; inhibition, % at 5 µM; hit rate 21% among 96,000; AID 778;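 active means CYP2C19 inhibition above a set limit at 5 µM in the primary screen, cut at about 50% in these data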;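 further: plate controls were negative control wells for no effect and 2.5 mM tranylcypromine positive control for full effect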
PostGolgi ctrl: inhibits growth of the yeast control strain. efflux-deficient yeast background strain, growth absorbance A615, 16 h. inhibition, % at 10 µM. hit rate 5% among 98,000. AID 738
* marks the source's active call; other numbers are inactive results; nt = not tested or not shown. An excerpt weighted towards active compounds, which were near 32% of everything screened. Unless noted, no stated cut-off is given here; in the data, active means inhibition above about 30%; inactive means the rest.

SMILES | CYP2C19 activ | CYP2C9 act | PostGolgi yeast | CYP2C9 inhib | CYP2C19 inh | PostGolgi ctrl
Cc1ccc(CC(=O)N2CCC(c3nc4c(nnn4Cc4ccccc4)c(=O)[nH]3)CC2)cc1 | nt | nt | 3 | nt | nt | 9
O=C(CCc1nc(-c2ccccc2)c(-c2ccccc2)o1)OCc1ccc(Br)cc1 | 0.4 | 0.2 | -5 | 81* | 58* | 13
Cc1ccc(NC(=O)Cc2nnc(SCC(=O)c3ccc(Br)cc3)n2C)cc1Cl | 1.1 | 0.9 | 2 | 12 | -9 | 13
CCOC(=O)N1CCN(C(=O)COc2ccc(Cl)cc2)CC1 | 0.6 | 1.1 | 5 | -13 | 38 | 13
CCOc1ccc(Nc2cc(=O)n(C)c(=O)n2C)cc1 | 0.9 | 0.9 | 21 | 12 | 5 | 1
O=C(Nc1cc(C(F)(F)F)ccc1N1CCCCC1)c1cccc([N+](=O)[O-])c1 | 0.7 | 0.4 | 2 | 56* | 33 | 29
Cc1onc(-c2ccccc2Cl)c1C(=O)N1CCN(c2ccccc2)CC1 | 0.7 | 0.5 | 0 | 46 | 30 | 39*
CCOC(=O)c1cnc(-n2nc(C)cc2C)nc1NCCO | 0.8 | 1 | 14 | 2 | 18 | 1
COC(=O)c1cccc(NC(=O)COC(=O)CSc2nc(C)cc(C)n2)c1 | 0.7 | 0.7 | -1 | 28 | 26 | -2
Cc1ccc(-n2c(C)nc3oc4ccccc4c(=O)c3c2=O)cc1 | 0.8 | 0.9 | -5 | 13 | 18 | -3
O=S(=O)(Nc1ccc2nc(C(F)(F)F)[nH]c2c1)c1ccccc1 | 0 | 0.2 | -2 | 81* | 100* | -6
O=c1oc2ccccc2cc1-c1nc2c(s1)CCCC2 | 0.8 | 0.6 | 0 | 39 | 20 | 0
COc1ccc(-n2c(SCC(=O)NCc3ccco3)nc3c([nH]c4ccccc43)c2=O)cc1 | 1.1 | 1 | -3 | -2 | -7 | -4
O=C1CCCc2ccccc2N1Cc1cccc(Cl)c1 | 0.2 | 0.3 | 16 | 72* | 84* | 27
CCn1c(SCc2nc3ccccc3[nH]2)nnc1-c1cnccn1 | 0.1 | 0.9 | 4 | 8 | 91* | -1
COC(=O)c1cccnc1-n1c(=O)c2cccnc2n(Cc2ccc(Cl)cc2)c1=O | 0.4 | 0.7 | -5 | 30 | 59* | 17
CC1CCCCN1C(=O)CSc1nnc(-c2ccc(Cl)s2)o1 (configuration not stated) | 0.1 | 0.4 | 0 | 56* | 95* | 7
Cc1cc(C)c(Cc2c(C)nc3c(C(=O)NCc4ccco4)cnn3c2C)c(C)c1 | 0.9 | 0.2 | 12 | 78* | 8 | 44*
C=CCNc1nc(Nc2ccc(-c3nc4ccccc4o3)cc2)nc(N2CCOCC2)n1 | 0.5 | 0.6 | 0 | 42 | 49 | 23
CCOC(=O)c1cc(-c2ccc(OC)cc2F)nc2c1c(C)nn2CCC#N | nt | nt | -3 | nt | nt | 45*
Cc1c(C(=O)N2CCN(c3ccccn3)CC2)sc2ncnc(N3CCOCC3)c12 | 0.8 | 0.4 | 2 | 58* | 19 | 2
O=C(NCc1cccs1)Nc1ccc2c(c1)OCO2 | 0.5 | 0.8 | -5 | 17 | 52* | 6
COc1ccc2nc(NCCO)[nH]c2c1 | 1.1 | 1.1 | 0 | -8 | -14 | -3
CSCCNC(C)=O | 1.1 | 1.1 | 2 | -15 | -13 | -1
CCN(CC)c1ccc(NC(=O)/C=C\c2ccccc2Cl)cc1 | 0.3 | 2.3* | 6 | -125 | 71* | 4
SMILES | CYP2C19 activ | CYP2C9 act | PostGolgi yeast | CYP2C9 inhib | CYP2C19 inh | PostGolgi ctrl
O=C(C1CCC(CNS(=O)(=O)c2cccc3cccnc23)CC1)N1CCc2ccccc21 (configuration not stated) | 0.2 | 0.9 | 9 | 12 | 80* | -4
O=C(O)CNc1nc(Cl)ccc1[N+](=O)[O-] | 0.9 | 0.9 | 1 | 5 | 6 | -3
CCOc1ccccc1-n1c(SCC(=O)NC(C)(C)C)nnc1-c1ccoc1C | 0.6 | 0.6 | 8 | 36 | 40 | 9
O=C(CSc1nc2ccccc2n1CC(=O)NCc1ccccc1)NCc1ccco1 | 0.2 | 0.2 | 13 | 82* | 79* | 0
CC(C)N1C(=S)SC2CS(=O)(=O)C=C21 (configuration not stated) | 0.9 | 1.1 | -9 | -13 | 10 | 7
CC(NC(=O)C1CCCN(C(=O)N(C)C)C1)c1ccccc1 (configuration not stated) | 0.7 | 0.5 | 1 | 53* | 29 | 0
Cn1nnnc1SCC(=O)NCCCc1ccccc1 | 0.9 | 1.2 | 3 | -15 | 14 | 9
COC(=O)c1ccc(NC(=O)CNS(=O)(=O)c2cccs2)cc1 | 0.3 | 0.6 | -9 | 37 | 65* | 7
NC(N)=N/N=C/c1ccc(OCc2ccc(Cl)cc2)cc1 | 0.6 | 0.8 | -9 | 17 | 40 | 63*
CCN(CC)S(=O)(=O)c1cccc(-c2nnc(SCC(=O)NC3CCCCCC3)n2N)c1 | 0.4 | 0.4 | -5 | 60* | 57* | 6
Fc1ccc(NCc2cn3ccccc3n2)cc1 | 0.2 | 0.7 | -1 | 29 | 84* | 2
COc1ccc(-c2nnc(SCC(=O)c3[nH]c(C)c(C(C)=O)c3C)o2)cc1 | 0.4 | 0.6 | -7 | 36 | 63* | 6
Cc1cc(-c2cccs2)c2c(n1)sc1c(=O)[nH]c(=O)[nH]c12 | 1.2 | 1 | 4 | 0 | -22 | 5
O=c1c2cn[nH]c2[nH]c(=S)n1-c1ccccc1F | nt | nt | -2 | nt | nt | 2
Cc1cc(=O)oc2cc(OCc3cc4c(cc3Cl)OCO4)ccc12 | 0.9 | 0.7 | -8 | 30 | 15 | -7
CC(C)(C)c1nc2c(C#N)c(-c3ccc(Cl)cc3)ccn2n1 | 0.3 | 0.2 | 17 | 84* | 67* | 22
C/C(Cl)=C\Cn1c(N2CCCCCC2)nc2c1c(=O)n(C)c(=O)n2C | 0.5 | 0.1 | -6 | 85* | 47 | 25
CCN(Cc1cc2ccc(C)cc2[nH]c1=O)C(=O)c1ccncc1 | 0.3 | 0.6 | -12 | 41 | 68* | 44*
COc1ccc(OC)c2sc(NC(=O)c3ccc(S(=O)(=O)N(C)C)cc3)nc12 | 1 | 1 | -5 | 1 | -2 | 11
Cc1c(NC(=O)CSc2nnc(-c3cccc(Cl)c3)o2)c(=O)n(-c2ccccc2)n1C | 1 | 0.7 | 1 | 32 | 0 | 4
CCOCCn1c(SCc2ccc(C)cc2)nc2c1c(=O)[nH]c(=O)n2C | 0.3 | 0.7 | -5 | 34 | 70* | 14
CC(C)(C)NS(=O)(=O)c1ccc(NS(=O)(=O)c2ccc(F)cc2)cc1 | 0.6 | 0.1 | 3 | 93* | 38 | 3
Cc1ccc(N(C)C(=O)N2CCN(S(=O)(=O)c3ccc(C)cc3)CC2)cc1 | 0.1 | 0.4 | -5 | 56* | 95* | 28
O=C1CN(c2ccc(Cl)cc2)C(=O)CN1NC(=S)Nc1ccc(Cl)cc1 | 1.1 | 1.1 | 3 | -6 | -13 | 8
